Only some compounds are listed: those with a hit (about 2.9% of all), similar ones and a draw of the others.
CF NFkB block: blocks PAF-induced NF-kB reporter in cystic fibrosis cells. KKLEB NF-kB-GFP reporter, GFP fluorescence overnight. inhibition, % at 5 µM. 360,000 compounds, 0.86% hits. AID 588850;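 active means at least 50% inhibition at 5 µM, scaled per plate between neutral and stimulator controls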;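 further: PAF is a Pseudomonas aeruginosa culture filtrate used as stimulus; plate controls were PAF-stimulated DMSO wells for no effect and unstimulated DMSO wells for full effect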
KKLEB cytotox: CF airway cell cytotoxicity counter-screen. KKLEB CF airway cells viability, ATPlite luminescence, overnight; stronger effect = lower value; cells stimulated with P. aeruginosa culture filtrate. activity change (cytotoxicity), % at 5 µM. 360,000 compounds, 0.36% hits. AID 602141;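 active means corrected activity change at or below -50% at 5 µM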
TRPM1 prom inh: inhibitors of MITF-driven TRPM1 promoter in melanoma cells; SK-MEL-5 TRPM1 promoter luciferase, 24 h; inhibition, % at 12.5 µM; 330,000 compounds, 0.83% hits;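 active means mean inhibition across replicates of 60% or more, whatever share of single replicates reaches that level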
EBV LMP1 NFkB: inhibitors of Epstein-Barr LMP1-induced NF-kappaB reporter. LMP1-induced NF-kappaB luciferase reporter cells, luminescence. inhibition, % at 12.5 µM. 350,000 compounds, 0.69% hits. AID 504558; in the data active means inhibition above about 41%;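 further: 0% = neutral control wells and 100% = reference inhibitor control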
Peg3 promoter: Peg3 promoter activity inhibition | HeLa PEG-Prom luciferase reporter, luminescence, overnight | inhibition, % at 20 µM | 360,000 compounds, 1.7% hits;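 active means inhibition of at least 50% at 20 µM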
Shn3 inh set2: inhibitors of Schnurri-3 3'UTR reporter in osteoblasts; Clone20 osteoblast Shn3 3'UTR firefly luciferase, 24 h; inhibition, % at 12.5 µM; 360,000 compounds, 0.52% hits; AID 588674;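 active means mean inhibition of at least 75% with every replicate also reaching 75%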;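 further: 0% = median of neutral control wells and 100% = pilot-screen positive control compound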
* hit, by the source's call; u = inconclusive; x = not tested or not shown; ! = not confirmed by another sample.

SMILES	CF NFkB block	KKLEB cytotox	TRPM1 prom inh	EBV LMP1 NFkB	Peg3 promoter	Shn3 inh set2
CCC(C)NCC(=O)Nc1ccc(-c2nc3cc(NC(=O)CNC(C)CC)ccc3o2)cc1 (centres undefined)	-12	4	84*	-44	108*	9
CC(C)c1ccc(NC2CCCN(C(=O)CN3CCCCC3=O)C2)cc1 (centres undefined)	15	-6	x	-5	0	-17
CCOc1ccc(C(C(=O)NCC2CCCO2)N(Cc2cccc(OC)c2)C(=O)c2snc(C(N)=O)c2N)cc1 (centres undefined)	-12	-1	3	5	2	-6
Nc1ccc(S(=O)(=O)NN=Cc2ccccc2[N+](=O)[O-])cc1	-13	-11	-6	10	30	-31
CCCCC(=O)Nc1cc(OC)c(NC(=S)Nc2ccc(OC)cc2)cc1OC	-4	-6	-5	2	25	2
COc1ccc(NC(=S)N(CCCN2CCCC2)Cc2cccn2Cc2ccc(Cl)cc2)cc1Cl	26	-12	7	20	103*	1
CCC(=O)[C@@]1(C)[C@H](C)C[C@H]2[C@@H]3CCC4=CC(=O)C=C[C@]4(C)[C@H]3[C@@H](O)C[C@@]21C	72*	39	-7	2	9	41
CCCNC(=O)C1(C)CCN(Cc2ccc(-c3ccccc3)o2)C1 (centres undefined)	15	-4	x	x	-8	-8
O=C(C[C@@H]1C/C=C/CC[C@@H](Cc2ccc(F)cc2)C(=O)OC[C@H](Cc2ccccc2)NC1=O)N[C@H](CO)Cc1ccccc1	12	-17	2	-2	55*	38
COc1ccc(C(C(=O)NC2CCCC2)N(C(=O)c2snc(-c3ccc(F)cc3)c2N)c2cccc(F)c2)cc1 (centres undefined)	6	-22	19	-68	51*	4
C[C@H]1CN([C@@H](C)CO)C(=O)c2cc(Br)cnc2O[C@@H]1CN(C)S(=O)(=O)c1ccccc1	-14	6	x	-3	28	-3
CC1(Oc2ccc(Cl)cc2)CCN(Cc2ccc(-c3ccccn3)cc2)C1 (centres undefined)	-29	14	x	x	-11	-29
Cc1nc(SCC(=O)c2cccc([N+](=O)[O-])c2)n[nH]1	14	1	5	55*	-8	9
O=C1C=C(Nc2cccc3cccnc23)c2ccccc2C1=O	-6	2	80*	3	-17	-30
CC(=NNC(=S)Nc1ccccc1Cl)c1ccccn1	-1	8	47	57*	-37	90*
CCCCCCCCCCOC(=O)Cn1c(COc2ccccc2)[n+](C)c2ccccc21	71*	-62*	11	29	100*	u
Cc1ccc(OCc2ccc(C(=O)Nc3nc4ccccc4n3Cc3ccccc3)o2)c([N+](=O)[O-])c1	24	-33	9	-3	15	33
COc1ccc(S(=O)(=O)N2CCOCC2)cc1NC(=O)c1ccc(SC)cc1OC	-10	-13	x	-5	22	-16
O=C(CSc1nnc(-c2cccc(S(=O)(=O)N3CCOCC3)c2)n1C1CCCCCC1)NCc1ccccc1	-15	14	13	47*	27	12
COc1ccc(C2NC(=S)NC3=C2CCCC3=C2SCCS2)cc1 (centres undefined)	11	-28	84*	-23	-130	-267
Cc1c(O)ccc(/C=N/Nc2nc(-c3cccnc3)nc3ccccc23)c1O	61*	-5	-54	5	-17	-40
COc1cc(NC(=S)NCCC(c2ccccc2)c2ccccc2)c(OC)cc1Cl	6	-4	-11	-7	53*	2
COc1ccc2cc(C)c3nnc(SCC(=O)Nc4nc(-c5ccccc5)cs4)n3c2c1	32	-52*	11	21	15	-2
COc1cnc(-c2ccccn2)nc1NC(C)C	-3	-19	66*	-7	36	92*
Cc1ccc(C)c(Cn2c(O)c(N=NC(=S)Nc3ccccc3F)c3ccccc32)c1	12	16	21	45*	26	55
SMILES	CF NFkB block	KKLEB cytotox	TRPM1 prom inh	EBV LMP1 NFkB	Peg3 promoter	Shn3 inh set2
Cc1nn(-c2ccccc2)c(Cl)c1C1C(C#N)=C(N)Oc2n[nH]c(C)c21 (centres undefined)	10	-12	7	53*	47	-42
COc1ccc([C@H]2N[C@]3(CCCN(CC4CCCCC4)C3=O)[C@H]3C(=O)N(Cc4ccccc4)C(=O)[C@@H]23)cc1	1	-19	x	-10	5	3
CCc1c(C2(O)CCCCC2)[nH]c2cc(C(F)(F)F)ccc12	27	5	8	-37	67*	-9
O=C(NCc1cccs1)c1ccc2nc([C@@H]3O[C@H](CO)[C@H](O)[C@H](O)[C@H]3O)[nH]c2c1	-25	9	x	x	0	-18
CC(C)(C)c1cc(C(=O)N/N=C/c2ccc(F)cc2)n(-c2ccccc2)n1	13	7	-12	-15	-12	5
Cc1csc(NC(=O)c2cc3c(s2)CCCCC3)n1	9	-63*	47	38	58*	70
CCN(CC)CCNC(=O)c1ccc(NC(=O)c2cccc(S(=O)(=O)N3CCc4ccccc43)c2)cc1	6	-18	58	-17	77*	17
COCCCN(C(=O)CCOc1ccccc1C)c1c(N)n(Cc2ccccc2)c(=O)[nH]c1=O	-8	-12	-1	2	20	1
Cc1ccc(S(=O)(=O)N2C[C@H]3[C@H]4C(=O)N(C)C(=O)[C@H]4CC(=O)[C@H]3[C@@H]2c2ccccc2F)cc1	-4	-1	x	x	4	-7
Cc1cc(N/N=C/c2ccc(O)c(C)c2O)nc(-c2ccccc2O)n1	104*	-102*	-10	-21	69*	85
O=C(OCn1ncc(Br)c(Br)c1=O)c1ccc(F)cc1	93*	-104*	85*	u	109*	98*
CC(C)(COC(=O)c1ccccc1)N1CC2CCC(C1)O2	-10	-4	-49	-2	-232	28
COc1ccc2cc1Oc1ccc(cc1)C[C@H]1c3cc(c(OC)cc3CCN1C)Oc1c(OC)c(OC)cc3c1[C@H](C2)N(C)CC3	27	-14	95*	-12	93*	38
COc1cc(OC)cc(C(=O)Nc2nnc(NC(=S)Nc3ccccc3)s2)c1	65*	15	8	-33	-9	13
O=C(OCn1ncc(Br)c(Br)c1=O)c1ccccc1Cl	91*	-96*	89*	14	106*	97*
CCC(C)NC(=O)N[C@@H](Cc1ccccc1)C(=O)O (some centres undefined)	13	-85*	-3	-4	2	-2
CN(CCOc1ccccc1)C(=O)c1ccc2c(c1)OCO2	-7	9	-68	-13	-138	-12
CC1C(=O)N(Cc2cn(Cc3ccco3)nn2)CCS(=O)(=O)N1Cc1ccc(-c2ccc(F)cc2Cl)cc1 (centres undefined)	44	5	x	x	27	30
CCCCCC(=O)N1C[C@H](n2cc(C3CC3)nn2)[C@@H](O)C[C@@H]1c1ccc(Cl)cc1	19	1	x	0	6	17
CCCC(=O)NCCc1nc2ccccc2n1C	12	-9	2	-2	6	-1

Bioassay records as filed in PubChem BioAssay.
